Source: PubChem (National Center for Advancing Translational Sciences (NCATS))
KB-V1 MDR tox: kills drug-selected multidrug resistant KB-V1 cells; KB-V1 MDR cells viability, CellTiter-Glo, 72 h; Potency, µM (highest dose often 46.1 µM), most hits filed as cytotoxic; hit rate 3.4% among 400,000; further: on the % scale 0 is the no-effect control and ±100 the full control effect; nearly all actives have a fitted effect of over 60% in size
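Readout: CellTiter-Glo luminescence, 10 min after addition. Cells: KB-V1 MDR subline, 72 h at 37 degrees C with compound. Analysis: corrected, normalized data fitted to concentration-effect curves.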
ATXN2 expr inh: ATXN2 expression inhibition; HEK-293 ATXN2-luciferase reporter, luminescence, 24 h; Potency, µM (doses to about 57 µM), for the others: at the highest dose activity change, negative = inhibition, most hits filed as inhibitors; AID 1745845; hit rate 0.72% among 360,000; further: on the % scale 0 is the no-effect control and ±100 the full control effect; nearly all actives have a fitted effect of over 55% in size
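ATXN2-luciferase reporter cells (luciferase flanked by upstream and downstream ATXN2 gene portions) were treated 24 h at 37 °C with compounds at up to 57 uM. SteadyGlo luminescence gave expression; GF-AFC fluorescence gave viability.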
HT1080 IDH1KD tx: HT-1080 IDH1 knockdown cell toxicity (counter line) | hit rate 2% among 360,000 | Potency, µM (highest dose often 46.1 µM), for inactives: at the highest dose activity, negative = toxicity, actives largely listed as cytotoxic | HT-1080 IDH1 knockdown viability, ATP luminescence, 48 h | AID 686971;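 further: 0% = DMSO wells and -100% = cell-free medium wells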
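% activity derives from luminescence (CellTiter-Glo), normalised to DMSO and no-cell wells. HT-1080-IDH1KD cells, 750/well, had 48 h compound exposure at 37 °C.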
HT1080NT lethal: kills 2HG-producing HT-1080-NT fibrosarcoma cells; Potency, µM (doses to about 46.1 µM), inactives show at the top dose activity, negative = less viability, hits mostly cytotoxic; hit rate 1.6% among 360,000; HT-1080-NT fibrosarcoma viability, CellTiter-Glo ATP luminescence, 48 h;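 further: NT is the 2HG producing partner of a matched IDH1 knockdown line; 0% = DMSO-treated cells and -100% = media-only wells without cells; nearly all actives have a fitted effect of over 55% in size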
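750 cells/well, RPMI + 5% FBS; 2 h settle, compound pin-transfer, 48 h at 37 degrees C. CellTiter-Glo 10 min RT, luminescence. Normalized to DMSO and media-only wells.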
ATXN viability: reduces viability in counter-screen for ATXN expression inhibitors; Potency, µM (series often up to 56.7 µM), most hits filed as cytotoxic; AID 651635; S2 cells (HEK-293 line with an ATXN2-luciferase reporter) viability, CellTiter-Fluor protease fluorescence, 24 h; hit rate 0.49% among 400,000; further: nearly all actives have a fitted effect of over 40% in size
KB-3-1 cytotox: kills parental KB-3-1 adenocarcinoma cells; hit rate 1.4% among 400,000; AID 1347075; KB-3-1 viability, CellTiter-Glo ATP luminescence, 72 h; Potency, µM (doses to about 46.1 µM), hits mostly cytotoxic; further: on the % scale 0 is the no-effect control and ±100 the full control effect; nearly all actives have a fitted effect of over 60% in size
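Cells are dispensed, compounds pinned in, plates held at 37 °C for 72 h, then CellTiter-Glo is added and luminescence read after 10 minutes. Cell line: parental KB-3-1 in phenol-red-free DMEM, 10% FBS.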
Starred values were filed as active, the others as inactive; i = inactive; ? = inconclusive; · = not tested or not shown; [ ] = remark or other dose. Only some compounds are listed: those with a hit (about 6.2% of all), similar ones and a draw of the others. The call rests on the fitted dose curve; in most records, active means well fitted curve in the direction sought with a large enough effect; inconclusive means small, poorly fitted or top-dose-only effect, or another doubt; inactive means no such curve, though single readings can be large; an effect the other way counts as inactive or inconclusive. Potency means the concentration at half of the fitted maximal effect.

SMILES	KB-V1 MDR tox	ATXN2 expr inh	HT1080 IDH1KD tx	HT1080NT lethal	ATXN viability	KB-3-1 cytotox
COc1cc(C(O)c2nc(-c3ccc4ccccc4c3)cs2)ccc1F (stereo not drawn)	?	7%	?	23µM*	i	i
Cc1ccc(-n2[nH]c(C)c(/C=N/n3c(C)nc4ccccc4c3=O)c2=O)cc1	?	-23%	11µM*	18µM*	i	i
CCC(=O)Oc1ccc2ccccc2c1CNC(=O)c1ccccc1	15µM*	1%	0%	-10%	i	?
Cc1sc2ncn(CC(=O)N(C)c3ccc(Br)cc3)c(=O)c2c1S(=O)(=O)N1CCC(C)CC1	i	6%	·	·	i	i
COc1ccc(C2C=C(c3ccccc3)Nc3nc(NS(=O)(=O)c4ccccc4)nn32)cc1 (stereo not drawn)	i	13%	·	·	·	i
O=C(NCc1ccccc1)C(=O)Nc1nc(C23CC4CC(CC(C4)C2)C3)cs1	7.3µM*	-23%	-2%	-5%	i	?
O=C(Cc1ccc2c(c1)OCCO2)N1CCN(S(=O)(=O)c2cccs2)CC1	?	-8%	4%	4%	i	i
CC(C)C/C=C1\CCc2c([nH]c3ccccc23)C1=O	i	46%	18%	2%	i	i
Cc1ccc2c(c1)c1c(n2CC(O)CNC2CCCC2)CCCC1 (stereo not drawn)	21µM*	·	-14%	?	25µM*	?
O=C(CC1Sc2ccccc2NC1=O)NNc1cccc(Cl)c1Cl (stereo not drawn)	21µM*	?	?	?	i	i
COC(=O)C1=CN(c2ccc(OC)cc2)C=C(C(=O)OC)C1c1cccc(F)c1	i	·	13%	7%	i	i
CCCCN(CCCC)C(=O)CSc1nnc(-c2cc(OC)c(OC)c(OC)c2)o1	13µM*	-21%	-12%	8%	i	?
CCNc1nc(NCc2ccccc2)nc(SCC(=O)Nc2ccccc2)n1	2.3µM*	-10%	-20%	-11%	i	?
Cc1ccc(CNC(=O)CN2NS(=O)(=O)c3ccccc3C2=O)cc1	i	·	3%	2%	i	i
CC(C)C(N)c1csc(NC(=O)Nc2cccc(Cl)c2)n1 (stereo not drawn)	i	?	?	23µM*	?	i
Cc1ccc(NC(=O)CCNS(=O)(=O)c2cc(Br)cnc2N)cc1Cl	13µM*	-9%	-21%	-9%	i	?
CCOc1c(Br)cc(C2CC(=O)Nc3cc(OC)c(OC)cc32)cc1OC (stereo not drawn)	i	11%	?	-29%	i	i
COc1ccc(S(=O)(=O)N2CCCC2CNC(=O)C(=O)Nc2ccc(F)cc2)cc1 (stereo not drawn)	i	37%	-6%	-2%	i	i
Cc1cccc(Nc2nc(N)c([N+](=O)[O-])c(NCc3ccco3)n2)c1	7.3µM*	-35%	?	?	?	?
COc1ccc(C2=Nn3c([n+](C)c4ccccc43)SC2)cc1	i	·	?	?	?	2.6µM*
CC(=O)CSc1ncnc2nc[nH]c12	i	-7%	1%	-29%	i	i
OC(CN1CCN(Cc2ccccc2)CC1)Cn1c2ccccc2c2ccccc21 (stereo not drawn)	23µM*	-15%	?	?	i	?
O=C1C(Cc2ccccc2)Nc2ncnc(N3CCc4ccccc4C3)c2N1Cc1ccc(Cl)cc1 (stereo not drawn)	26µM*	?	?	?	?	i
COc1cc(OC)c(C(=O)C=Cc2ccc(OC)c(OC)c2)c(OC)c1	?	?	?	?	i	?
Cc1ccc(-n2c(Cc3cccn3C)nnc2SCC(=O)Nc2ccc3c(c2)OCO3)cc1	3.7µM*	-7%	?	-9%	i	i
SMILES	KB-V1 MDR tox	ATXN2 expr inh	HT1080 IDH1KD tx	HT1080NT lethal	ATXN viability	KB-3-1 cytotox
O=C(O)c1ccccc1Nc1cc(Cl)ccc1C(=O)O	·	2%[25.6 µM]	·	·	i	·
COc1cc(-c2c(CCO)sc3ccccc23)cc(OC)c1OC	21µM*	-14%	?	?	i	?
C/C(=N\NC(=O)CSc1nc(C)cc(C)n1)c1cccs1	i	12%	6%	0%	i	i
CCOC(=O)c1c(C)n(-c2ccc(C)cc2)c2ccc(OCC(O)CNCCCO)cc12 (stereo not drawn)	?	?	23µM*	?	?	i
CCCCNS(=O)(=O)c1cc(-c2nn(C)c(=O)c3ccccc23)ccc1C	?	-12%	?	-20%	i	16µM*
Cc1ccccc1NC(=S)NCc1ccc2c(c1)cc(C)n2C	21µM*	?	?	15µM*	?	?
CC(C)c1ccc(NC(=O)CCNS(=O)(=O)c2ccc3[nH]c(=O)oc3c2)cc1	i	7%	-3%	8%	i	i
O=S(=O)(Nc1ccc(NS(=O)(=O)c2ccccc2)c(Cl)c1)c1ccccc1	i	-15%	-5%	-3%	i	i
N#Cc1ccc(-c2nc3ccc(Cl)cn3c2Cc2cccc(Cl)c2)cc1	i	-20%	-20%	-19%	?	i
CCN1CCC(N(Cc2ccc3c(c2)OCO3)C(=O)Nc2ccccc2OC)CC1	i	-17%	·	·	i	i
COC(=O)C[C@@H]1C=C[C@H](NC(=O)Nc2ccc(OC)cc2)[C@@H](CO)O1	i	·	23%	18%	·	i
Cc1cc(NC(=O)CN2CCN(C/C=C/c3ccccc3)CC2)c([N+](=O)[O-])cc1C	i	-5%	-11%	-3%	i	i
COc1ccc2c(c1)c(=O)c(S(=O)(=O)c1ccc(C)c(C)c1)cn2CC(=O)Nc1ccccc1	i	6%	·	·	i	i
C=CCc1cccc(CNc2nc3ccccc3n2C(C)C)c1O	?	32µM*	11µM*	?	?	i
O=C(NCc1ccco1)c1nc2c(nnn2Cc2ccccc2Cl)c(=O)[nH]1	i	16µM*	?	18µM*	?	?
COc1cc(C)c(Sc2cnc(NC(=O)c3ccc(CNC(C)C(C)(C)C)cc3)s2)cc1C(=O)N1CCN(C(C)=O)CC1 (stereo not drawn)	·	8.6µM*	·	·	·	·
CCc1nc2c(OCc3cc(Cl)cc(Cl)c3)cccn2c1N(C)C(=O)Nc1ccccc1OC	21µM*	0%	?	?	i	?
O=S(=O)(c1ccccc1Cl)N1CCCC(c2nc(-c3cccnc3)no2)C1 (stereo not drawn)	7.3µM*	-5%	-1%	0%	i	i
CCn1c(C)c(C(C)=O)c(N2CCN(c3ccc(F)cc3)CC2)nc1=S	i	0%	9%	14%	i	i
O=C(NC1CCCCCC1)c1c2c(nc3ccccc13)CCN(Cc1ccccc1)C2	i	4%	16%	14%	?	i
Cc1nn(-c2ccccc2)c2c1N(CCCC(=O)NCc1ccccc1)C(=O)CS2	16µM*	-19%	·	·	?	?
CC(C)(C)NC(=O)C(c1ccco1)N(Cc1ccc(F)cc1)C(=O)c1snc(C(N)=O)c1N (stereo not drawn)	18µM*	-11%	2%	-4%	i	i
